Screening results deposited in PubChem BioAssay by several laboratories.
Only some compounds are listed: those with a hit (about 3.2% of all), similar ones and a draw of the others.
Rce1 inhib = blocks yeast Ras-converting enzyme | Q03530 | calls only | yeast membranes, quenched prenylated peptide cleavage fluorescence | 0.27% of 290,000 active;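 active means fall in fluorescence gain of 50% or more versus controls, with final raw signal at or below 3038400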;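 further: plate controls were neutral control wells for no effect and wells lacking membranes for full effect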
CHT block = inhibits the human high affinity choline transporter | Q9GZV3 | CHT-expressing cells, membrane potential dye, choline response; stronger effect = lower value | B-score at 10 µM | 0.86% of 310,000 active;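 active means B-score over 3 SD under the library average, and starting fluorescence ratio not unusually high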;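 further: choline stimulus applied at its EC90 after an EC20 pre-addition; B-score computed on integrated fluorescence ratio after choline addition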
CHT PAM = allosteric activators of human choline transporter CHT. Q9GZV3. CHT-expressing cells, membrane potential dye, choline EC20; stronger effect = higher value; LV-AA mutant CHT in HEK293 cells. B-score at 10 µM. 0.49% of 310,000 active. AID 488977;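 active means initial fluorescence not abnormally high and integrated response B-score, plate-corrected, over 3 SD above library mean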
TMEM16A inh = inhibitors of mouse TMEM16A calcium-activated chloride channel. HEK293 TMEM16A/YFP iodide influx fluorescence, ionomycin. Q8BHY3. normalized B-score (activity score, 25-100; higher = stronger inhibition) at 10 µM. 1.2% of 310,000 active;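 active means ratio plate-corrected score three or more library SD toward inhibition, starting fluorescence score within five deviations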;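 further: score derived from kinetic fluorescence span divided by baseline fluorescence per well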
ANO1 activ = mouse TMEM16A channel activation, primary screen. Q8BHY3. HEK293 TMEM16A/YFP-H148Q/I152L, iodide quench fluorescence; stronger effect = lower value. B-score at 10 µM. 0.3% of 340,000 active;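 active means fluorescence-ratio B-score plate-corrected deviation score at least 3 library SD below zero, with starting fluorescence score within 5 deviations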;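 further: channel opened by trigger with iodide after compound preincubation; score built on the fluorescence ratio of max minus min over baseline; more negative score means more quench and so TMEM16A activation or potentiation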
Kir21 block = Kir2.1 (mouse) channel inhibition. P35561. HEK293-Kir2.1, FluxOR thallium flux fluorescence; stronger effect = lower value. B-score at 10 µM. 0.85% of 310,000 active;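 active means fluorescence ratio B-score at or below minus 3 SD of library scores, with starting-brightness B-score within 2 SD, cut at about -4.2 in these data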;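 further: channel flux triggered by added potassium and thallium sulfate stimulus; B-score of peak minus minimum fluorescence over baseline after thallium stimulus; more negative B-score means stronger Kir2.1 block with less thallium influx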
Target sequence (P35561 whole entry, looked up): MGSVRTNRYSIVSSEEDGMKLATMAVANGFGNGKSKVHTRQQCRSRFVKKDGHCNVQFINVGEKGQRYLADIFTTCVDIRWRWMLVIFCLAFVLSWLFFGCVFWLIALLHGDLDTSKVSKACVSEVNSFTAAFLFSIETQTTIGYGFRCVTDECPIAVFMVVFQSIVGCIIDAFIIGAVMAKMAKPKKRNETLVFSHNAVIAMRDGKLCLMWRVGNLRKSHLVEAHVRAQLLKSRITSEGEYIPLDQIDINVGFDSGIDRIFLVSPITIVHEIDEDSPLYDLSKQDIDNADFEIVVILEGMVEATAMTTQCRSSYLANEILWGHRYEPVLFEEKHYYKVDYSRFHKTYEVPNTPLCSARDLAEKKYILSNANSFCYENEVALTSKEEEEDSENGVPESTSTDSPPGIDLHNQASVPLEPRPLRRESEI
An asterisk follows results filed as active; i = inactive; nt = not tested or not shown; + = active, no number.

SMILES	Rce1 inhib	CHT block	CHT PAM	TMEM16A inh	ANO1 activ	Kir21 block
COc1cc2c(cc1NCc1ccc3c(c1)OCO3)oc1ccccc12	i	i	i	i	i	0
Cc1cc(NCCCn2ccnc2)n2ncc(-c3ccccc3)c2n1	nt	i	i	i	i	nt
O=C(COc1ccc2ccccc2c1)NCC1CCCO1 (stereo not drawn)	i	i	i	i	i	1.8
CCC(CC)C(=O)Nc1ccc(C)c(O)c1	i	i	i	i	-9.57*	1.41
O=C(c1ccccc1)c1ccc(OCCCCN2CCCCC2)cc1	i	i	i	i	i	-0.36
Cc1ccc(S(=O)(=O)Oc2ccc(/C=C3\C(=N)N4N=C(S(C)(=O)=O)SC4=NC3=O)cc2)cc1	i	-6.39*	i	i	i	0.05
O=C(c1ccco1)N1CCN(c2nc3ccccc3c(=O)n2-c2ccccc2)CC1	i	i	i	i	i	-0.08
COc1ccc2[nH]c3c(N4CCC(O)(c5cccc(C(F)(F)F)c5)CC4)ncnc3c2c1	i	i	i	100*	i	-0.18
CCN1CCN(CCCOc2ccc(-c3ccccc3)cc2)CC1	i	i	i	i	nt	-4.73*
COc1ccc(NS(=O)(=O)c2ccc(N3CCCC3=O)cc2)cn1	i	i	i	i	i	-0.22
COc1ccc(O[C@H]2C=C[C@@H](c3ccccc3)O[C@@H]2COC(=O)CC/C(C)=N/OC[C@@H](O)COCc2ccco2)cc1	i	i	i	25*	nt	-1.63
COCCN(Cc1cc2cc(C)ccc2[nH]c1=O)S(=O)(=O)c1ccc(Cl)cc1	i	i	i	i	i	0.79
Cc1ccc(C23CC4CC(CC(CN)(C4)C2)C3)cc1	i	nt	nt	nt	i	-5.9*
C=CCn1cc(-c2ccccc2)cc(C#N)c1=O	+	i	i	i	i	0.01
Cc1cc(S(=O)(=O)Nc2ccc3c(c2)n(C)c(=O)n3C)ccc1F	i	i	i	100*	i	1.15
CCSc1ccc([C@@H]2[C@@H]3C(=O)N(CC)C(=O)[C@@H]3[C@]3(C(=O)OC)CCCCN23)cc1	i	i	i	i	i	-0.1
O=C(NCC1CCCO1)c1ccc(COc2ccccc2)cc1 (stereo not drawn)	i	i	i	i	i	-0.12
CCOc1ccc(NC(=O)c2ccc(N3CC4CC(C3)c3cccc(=O)n3C4)c(N)c2)cc1 (stereo not drawn)	i	i	i	i	i	0.73
COC(=O)C1=C(N)Oc2cc(C)n(Cc3ccncc3)c(=O)c2C1c1cccnc1 (stereo not drawn)	i	i	i	i	-14.9*	-1.06
Cc1ccc(S(=O)(=O)Oc2ccccc2)cc1	nt	nt	nt	nt	i	nt
CCOC(=O)c1c(NC(=O)CSc2nnnn2-c2ccc(OC)cc2)sc(C)c1C	i	i	i	25*	i	-0.85
O=C(CCCCCNC(=O)N1CCn2c1nc1ccccc12)N[C@@H](Cc1ccccc1)C(=O)O	i	i	i	i	i	-0.42
CCOC(=O)c1sc(NC(=O)CCN2CC(C)OC(C)C2)c(C(=O)OCC)c1C (stereo not drawn)	i	i	i	i	nt	0.59
O=C1Nc2ccc(Cl)cc2[C@@](C#CC2CC2)(C(F)(F)F)O1	i	i	i	100*	nt	-0.31
Cc1cc(=O)[nH]c(SCC(=O)Nc2ccc3c(c2)CCC3)c1C#N	nt	nt	nt	nt	i	nt
SMILES	Rce1 inhib	CHT block	CHT PAM	TMEM16A inh	ANO1 activ	Kir21 block
Cc1cc(C)c2c(=O)n(CC(=O)NCCCN3CCN(c4ccccc4F)CC3)sc2n1	i	i	i	100*	nt	-5.53*
Cc1ccc(C)c(NC(=O)CCN2C(=O)[C@@H]3Cc4ccccc4CN3C2=O)c1	i	i	i	i	i	-0.39
c1ccc(COc2ccc(OCCCCN3CCCCC3)cc2)cc1	i	i	i	i	i	-4.66*
COc1ccccc1CNC(=O)c1ccccc1OCc1ccc(F)cc1	i	i	i	i	i	-6.52*
N=c1c(C(=O)NCc2ccc(F)cc2)cc2c(=O)n3ccccc3nc2n1Cc1cccnc1	+	i	i	i	i	0.37
CCOc1ccc(CCNC(=O)COc2cccc(-n3cnnn3)c2)cc1OCC	i	i	i	i	i	-2.46
Oc1c(Br)cc(Cl)cc1C=Nc1ccc(N2CCOCC2)cc1	i	i	i	i	i	-0.47
O=C(NNC(=S)NCC1CCCO1)c1cc(Br)ccc1Cl (stereo not drawn)	i	i	i	i	i	-0.78
O=C(O)CCNS(=O)(=O)c1ccccc1	i	i	i	i	i	0.74
COCC1CCN(C(=O)c2cc(COc3cccc4cnccc34)on2)CC1	i	i	i	i	i	0
CC1=NN(c2ccc(Br)cc2)C(=O)/C1=C/c1ccc(-c2ccccc2C(=O)O)o1	i	-7.23*	i	i	i	0.08
CCOc1cc(CNCc2ccccc2)ccc1OCC(=O)NC1CCCCC1	i	i	i	i	i	-4.38*
C=C1C(=O)c2sccc2C(c2ccc(OC)c(OC)c2)C1COC(C)=O (stereo not drawn)	nt	nt	nt	nt	-4.85*	nt
Cc1ccc(C(=O)NCCSc2ccc(Cl)cc2)cc1S(=O)(=O)Nc1ccccc1	i	i	i	100*	i	0.39
CCN(CC)S(=O)(=O)c1ccc(C(=O)OCn2nnc3ccccc3c2=O)cc1	i	i	i	25*	i	0.13
COc1cccc(NC(=O)Nc2nnc(CC(=O)NCc3ccccc3)s2)c1	i	i	i	i	-4.89*	-0.3
CN(C)/C=N/c1c(C#N)cnn1-c1ncnc2sc(-c3ccccc3)cc12	+	i	i	i	i	-2.58
O=C(Cn1c(=O)oc2cccnc21)Nc1ccc(C(F)(F)F)cc1	i	i	i	i	i	0.69
O=C(COC(=O)c1cc(=O)[nH]c2ccccc12)NCc1ccc(Cl)cc1	nt	nt	nt	nt	i	nt
CC(C)C1CC(CCNCc2ccc(N(C)C)cc2)(c2ccccc2)CCO1 (stereo not drawn)	i	i	i	i	i	-2.35
Cc1csc(NC(=O)CSc2ncnc3c2cnn3-c2ccccc2Cl)n1	i	i	i	100*	i	0.94
